{"source": "PubChem BioAssay (NCATS)", "note": "Inconclusive results are not listed. A number with no mark means an inactive call. The source made the active and inactive calls. Calls come from the whole dose curve; as a rule, active = well fitted cell-killing curve with a large enough effect; inconclusive = small, poorly fitted or top-dose-only effect, or effect the other way; inactive = no such curve, though single readings can be large or run the other way. Potency is the fitted concentration of half-maximal effect.", "data": [{"test": "Quantitative High-Throughput drug screen in 47 multiple myeloma cell lines against the NCATS MIPE library collection: PE2_PLB cell viability assay (AID 1919869); note: nearly all actives have a fitted effect of over 35% in size", "settings": "PE2_PLB myeloma cells viability, ATP luminescence, 48 h; series mostly up to 45.8 µM; viability (% of control): at the top concentration", "excerpt": "PI: Beverly A. Mock Ph.D.\nLaboratory of Cancer Biology and Genetics,\nCenter for Cancer Research, National Cancer Institute,\nNational Institute of Health, Bethesda, Maryland\nDrug resistance and disease progression are common in multiple myeloma (MM) patients, underscoring the need for new therapeutic combinations. […] We hypothesized that effective combinations would reduce MYC expression and enhance p16 activity. […] These preclinical data identify potentially useful drug combinations for evaluation in drug-resistant MM and reveal potential mechanisms of combined drug sensitivity.\nDescribed herein is the primary MIPE qHTS used to cherrypick compounds. Validated compounds were then further tested for potential synergistic activiy.\n[1] Peat TJ, Gaikwad SM, Dubois W, Gyabaah-Kessie N, Zhang S, Gorjifard S, Phyo Z, Andres M, Hughitt VK, Simpson RM, Miller MA, Girvin AT, Taylor A, Williams D, D'Antonio N, Zhang Y, Rajagopalan A, Flietner E, Wilson K, Zhang X, Shinn P, Klumpp-Thomas C, McKnight C, Itkin Z, Chen L, Kazandijian D, Zhang J, Michalowski AM, Simmons JK, Keats J, Thomas CJ, Mock BA. Drug combinations identified by high-throughput screening promote cell cycle transition and upregulate Smad pathways in myeloma. Cancer Lett. 2023 Aug 1;568:216284. doi: 10.1016/j.canlet.2023.216284. Epub 2023 Jun 24. PMID: 37356470; PMCID: PMC10408729.\nSEQUENCE No. (e.g., 1, 2, 3, etc.); […] (e.g., Cells, Incubation, Reagent, etc.); VALUE and DESCRIPTION.\n1; Cells; 5 uL; white, solid bottom 1536-well Greiner assay plate.\n2; Compounds; 23 nL; Kalypsis pin tool (Wako USA) equipped with a 1536-well pin head to transfer to the assay plates.\n3; Incubation; 48 hours; 37C incubation.\n4; Reagent;5uL; CellTiter Glo (Promega).\n5; Detector; 425V; Luminescence; Viewlux PerkinElmer.\nNOTES (numbers refer to Sequence numbers above)\n1. The cell-based screening methods employed in this study were like those previously published. Briefly, the corresponding myeloma cell lines were screened in 1,536-well plates with 500 cells, 5-uL per well for inhibition of cell viability (assessed by measuring ATP levels with CellTiterGlo).\n2. NCATS MIPE 4.0 library of approved and investigational drugs were added using the Kalypsis pin tool. Wells treated with DMSO only for 100% viability and media only for 0% viability were used as controls.\n3. The assay plates were covered and incubated for 48 hours in a 37C, 5% CO2 incubator with controlled humidity.\n4. After 48 hours, CellTilter-GloTM luminescent substrate mix (Promega) reagent was added to the assay plate and plates we incubated for 5 min at room temperature.\n5. Signal was measured as median relative luminescence units on a ViewLux (PerkinElmer) multiplate reader.\n[1] Heske CM, Davis MI, Baumgart JT, Wilson K, Gormally MV, Chen L, Zhang X, Ceribelli M, Duveau DY, Guha R, Ferrer M, Arnaldez FI, Ji J, Tran HL, Zhang Y, Mendoza A, Helman LJ, Thomas CJ. Matrix Screen Identifies Synergistic Combination of PARP Inhibitors and Nicotinamide Phosphoribosyltransferase (NAMPT) Inhibitors in Ewing Sarcoma. Clin Cancer Res. 2017 Dec 1;23(23):7301-7311. doi: 10.1158/1078-0432.CCR-17-1121. Epub 2017 Sep 12. PMID: 28899971; PMCID: PMC6636827.", "values": [{"smiles": "Cn1cnc2c(F)c(Nc3ccc(Br)cc3F)c(C(=O)NOCCO)cc21", "Potency": "74.3 nM (active)"}, {"smiles": "N[C@H]1CN(c2c(F)cc3c(=O)c(C(=O)O)cn(C4C[C@@H]4F)c3c2Cl)CC12CC2", "note": "(stereo not given in full)", "viability (% of control)": "93.7%"}, {"smiles": "Oc1cc(-c2nc(-c3ccccc3)[nH]c2-c2ccncc2)ccc1Cl", "Potency": "5260 nM (active)"}, {"smiles": "NC1=N[C@H]2[C@H](CS[C@H]2CCCCC(=O)O)N1", "viability (% of control)": "113% [at 23.2 µM]"}, {"smiles": "N=c1ccn2c(n1)O[C@H]1[C@@H](O)[C@@H](CO)O[C@H]12", "viability (% of control)": "95.6%"}, {"smiles": "C[C@@]12C(=O)OC(=O)[C@@]1(C)C1CCC2O1", "Potency": "2640 nM (active)"}, {"smiles": "Nc1nc(N)c2nc(-c3cccc(O)c3)c(-c3cccc(O)c3)nc2n1", "Potency": "2960 nM (active)"}, {"smiles": "N#CC(=C(N)Sc1ccc(N)cc1)c1ccccc1C(F)(F)F", "Potency": "2960 nM (active)"}, {"smiles": "CC(=O)C1=C(O)C=C2Oc3c(C(C)=O)c(O)c(C)c(O)c3C2(C)C1=O", "note": "(stereo not given)", "viability (% of control)": "103%"}, {"smiles": "COc1ccc(S(=O)(=O)Nc2cccnc2Nc2ccc(O)cc2)cc1", "Potency": "148 nM (active)"}, {"smiles": "COc1cc2c(Nc3ccc(Cl)c(Cl)c3F)ncnc2cc1OCC1C[C@@H]2CN(C)C[C@H]2C1", "Potency": "1870 nM (active)"}, {"smiles": "CC(C)(C)c1nc2c3cc[nH]c(=O)c3c3cc(F)ccc3c2[nH]1", "Potency": "833 nM (active)"}, {"smiles": "Cc1ccc(O)c(C(CCN(C(C)C)C(C)C)c2ccccc2)c1", "note": "(stereo not given)", "viability (% of control)": "97.4%"}, {"smiles": "CCc1nc(-c2cccc(C)c2)c(-c2ccnc(NC(=O)c3ccccc3)c2)s1", "Potency": "13200 nM (active)"}, {"smiles": "O=C1NCCc2[nH]c(-c3ccncc3)cc21", "Potency": "1870 nM (active)"}, {"smiles": "Cc1ccc2nc(NCCN)c3ncc(C)n3c2c1", "Potency": "9350 nM (active)"}, {"smiles": "O=C(c1ccc(F)cc1)N1CCC[C@H](c2nc(-c3ccc(F)cc3)no2)C1", "viability (% of control)": "123%"}, {"smiles": "COc1cc(CCc2cc(NC(=O)c3ccc(N4C[C@@H](C)N[C@@H](C)C4)cc3)n[nH]2)cc(OC)c1", "Potency": "11800 nM (active)"}, {"smiles": "C[N+](C)([O-])CCNc1ccc(NCC[N+](C)(C)[O-])c2c1C(=O)c1c(O)ccc(O)c1C2=O", "viability (% of control)": "119%"}, {"smiles": "CC(C)(O)CC[C@@H](O)[C@](C)(O)[C@H]1CC[C@@]2(O)C3=CC(=O)[C@@H]4C[C@@H](O)[C@@H](O)C[C@]4(C)[C@@H]3CC[C@]12C", "viability (% of control)": "104%"}, {"smiles": "COc1cccc2c1C(=O)c1c(O)c3c(c(O)c1C2=O)C[C@@](O)(C(=O)CO)C[C@@H]3O[C@H]1C[C@H](N)[C@@H](O)[C@H](C)O1", "Potency": "148 nM (active)"}, {"smiles": "Cc1cnc(Nc2ccc(CN3CCOCC3)cc2)nc1Nc1cccc(S(=O)(=O)NC(C)(C)C)c1", "Potency": "1660 nM (active)"}, {"smiles": "C[C@H]1[C@@H](OC(=O)CCC(=O)O)O[C@@H]2O[C@@]3(C)CC[C@@H]4[C@H](C)CC[C@@H]1[C@@]24OO3", "Potency": "5260 nM (active)"}, {"smiles": "O=C1c2cccc(O)c2C(=O)c2c(O)cc(CO)cc21", "viability (% of control)": "97.3%"}, {"smiles": "CC(Oc1ccc(O)cc1)(P(=O)(O)O)P(=O)(O)O", "Potency": "2350 nM (active)"}, {"smiles": "CC(C)(C)[C@H](NC(=O)c1ccc(N)c(Cl)c1)C(=O)N1CCC[C@@H]1C(=O)N[C@H](C#N)CC(=O)O", "viability (% of control)": "118% [at 3.51 µM]"}, {"smiles": "Nc1ncn([C@@H]2O[C@H](CO)[C@@H](O)[C@@H]2O)c(=O)n1", "Potency": "18700 nM (active)"}, {"smiles": "C[C@@H]1CC[C@@]2(OC1)OC1CC3C4CC=C5CC(O)CCC5(C)C4CCC3(C)C1[C@@H]2C", "note": "(stereo not given in full)", "viability (% of control)": "121%"}, {"smiles": "CN(C)c1ccc2cc(C(=O)N[C@@H](CCCN=C(N)CCl)C(=O)NCc3ccccc3)ccc2c1", "Potency": "8330 nM (active)"}, {"smiles": "Cc1cnc(NC(=O)Nc2cc(Br)c(C)cc2OC[C@@H]2CNCCO2)cn1", "Potency": "1870 nM (active)"}, {"smiles": "CON=C(C(=O)N[C@@H]1C(=O)N2C(C(=O)O)=C(CSC(=O)c3ccco3)CS[C@H]12)c1csc(N)n1", "viability (% of control)": "88.2%"}, {"smiles": "CCC[C@H]1C[C@H](C(=O)N[C@@H]([C@@H]2O[C@@H](SC)[C@@H](O)[C@@H](O)[C@@H]2O)[C@H](C)Cl)N(C)C1", "viability (% of control)": "99.7%"}, {"smiles": "CCCCOc1ccc(C(=O)Nc2ccc(F)cc2F)cc1", "viability (% of control)": "93.1%"}, {"smiles": "CCCCCCCCCCCCc1ccc(S(=O)(=O)Nc2nncs2)cc1", "Potency": "8330 nM (active)"}, {"smiles": "CC(C)[C@H](CO)Nc1nc(Nc2cccc(Cl)c2)c2ncn(C(C)C)c2n1", "Potency": "18700 nM (active)"}, {"smiles": "OCCNC1CCCc2c1[nH]c1ccc(-c3ccccc3)cc21", "note": "(stereo not given)", "Potency": "14800 nM (active)"}, {"smiles": "Cn1cnc(=N)c2[nH]cnc21", "Potency": "332 nM (active)"}, {"smiles": "CN(C)CC[C@H](c1ccc(Cl)cc1)c1ccccn1", "viability (% of control)": "105%"}, {"smiles": "CC(O)(C#Cc1ccc2c(c1)N(c1nc(N)ncc1Cl)CC2)c1nccs1", "note": "(stereo not given)", "Potency": "8330 nM (active)"}, {"smiles": "COc1ccc(S(=O)(=O)Nc2cc(-c3c(O)ccc4ccccc34)c(O)c3ccccc23)cc1", "Potency": "1480 nM (active)"}]}]}
